Shown are actives, neighbours in structure and some others; about 2.8% of the full set was active somewhere.
POLI inh – qHTS for Inhibitors of Polymerase Iota; 1% of 390,000 active; DNA polymerase iota (Homo sapiens), Q9UNA4; Potency, µM (highest dose often 115 µM), for inactives: at the highest dose activity, negative = inhibition, most hits filed as inhibitors; Pol iota fluorescent replication assay, 10 min; further: potency means the concentration at half of the fitted maximal effect
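Pol iota at 10 nM preincubated 15 min with compounds at room temperature; reaction started with fluorescent substrate, 50 nM final. Fluorescence read kinetically at 0 and 10 min; buffer-only wells as negative control.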
Pol kappa inh-1 – qHTS for Inhibitors of Polymerase Kappa; DNA polymerase kappa (Homo sapiens), Q9UBT6; purified Pol kappa, fluorescent DNA synthesis assay, 10 min; Potency, µM (top dose mostly 107 µM), for the others: at the highest dose activity, negative = inhibition, usual class: inhibitors; 0.53% of 400,000 active; AID 588579, 2011; further: potency means the concentration at half of the fitted maximal effect; on the % scale 0 is the no-effect control and ±100 the full control effect
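Here, compound and 10 nM enzyme are combined for 15 min at room temperature; adding 50 nM substrate (final) starts DNA synthesis, tracked by fluorescence at 0 and 10 min against buffer-only wells.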
WRN helicase inh-1 – qHTS for Inhibitors of WRN Helicase; WRN helicase unwinding, fluorescent forked duplex, kinetic; Potency, µM (highest dose often 114 µM), for the others: top-dose activity change, negative = inhibition, actives largely listed as inhibitors; AID 651768, 2012; 0.46% of 360,000 active; Bifunctional 3'-5' exonuclease/ATP-dependent helicase WRN (Homo sapiens), Q14191; further: potency means the concentration at half of the fitted maximal effect; on the % scale 0 is the no-effect control and ±100 the full control effect; nearly all actives have a fitted effect of over 55% in size
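Kinetic red-fluorescence monitoring (525/598 nm) tracks WRN helicase activity after 100 nM fluorophore-quencher forked duplex and 2 mM ATP are added to 20 nM enzyme pretreated 15 min at room temperature with compound.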
Pol eta inh-1 – qHTS for Inhibitors of Polymerase Eta; 1.2% of 390,000 active; Potency, µM (doses to about 114 µM), without a hit: at the top dose activity change, negative = inhibition, actives largely listed as inhibitors; AID 588591, 2011; recombinant Pol eta, fluorescent DNA replication assay; further: potency means the concentration at half of the fitted maximal effect; on the % scale 0 is the no-effect control and ±100 the full control effect
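Pol eta at 10 nM preincubated with compounds 15 min at room temperature; reaction started with fluorescent substrate (50 nM final) and read kinetically at 0 and 10 min.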
Pol beta inh – qHTS Assay for Inhibitors of DNA Polymerase Beta; AID 485314, 2010; Potency, µM (top dose mostly 114 µM), for inactives: at the highest dose activity change, negative = inhibition, actives largely listed as inhibitors; Pol beta primer extension/strand displacement, fluorescence kinetic; 1.3% of 340,000 active; further: potency means the concentration at half of the fitted maximal effect; on the % scale 0 is the no-effect control and ±100 the full control effect
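Homogeneous kinetic assay of primer extension and strand displacement by 10 nM Pol beta, preincubated 15 min at room temperature with compound before 50 nM substrate (final) was added. Read at 0 and 10 min; four-parameter Hill fit.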
PI5P4Ka inh – qHTS for Inhibitors of phosphatidylinositol 5-phosphate 4-kinase (PI5P4K). PI5P4Kalpha enzyme, ADP-Glo luminescence, 60 min; stronger effect = lower value. max response, %. 1.2% of 330,000 active. AID 652105, 2013; active means max response of -50% or lower; inconclusive means between -30% and -50%; inactive means -30% or higher; further: value at the top dose of about 77 µM; on the % scale 0 is the no-effect control and ±100 the full control effect
Target sequence (P48426 whole entry, looked up): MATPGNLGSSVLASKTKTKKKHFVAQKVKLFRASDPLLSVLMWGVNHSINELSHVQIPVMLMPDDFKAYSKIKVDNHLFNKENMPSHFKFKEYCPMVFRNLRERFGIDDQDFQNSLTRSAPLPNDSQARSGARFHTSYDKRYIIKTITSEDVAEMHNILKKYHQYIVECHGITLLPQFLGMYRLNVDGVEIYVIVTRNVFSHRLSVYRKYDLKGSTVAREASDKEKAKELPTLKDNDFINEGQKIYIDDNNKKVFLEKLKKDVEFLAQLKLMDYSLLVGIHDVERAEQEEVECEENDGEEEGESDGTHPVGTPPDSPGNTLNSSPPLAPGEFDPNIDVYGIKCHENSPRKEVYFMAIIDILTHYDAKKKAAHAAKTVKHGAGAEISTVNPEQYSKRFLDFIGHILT
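Single end-point luminescence (ADP-Glo) quantified ADP from PI5P4Kalpha turnover; ATP 5 microM final, 1 h at RT, 0.1% CHAPS and 0.28 mM EGTA in HEPES pH 7.4.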
PGK validate – qHTS for inhibitors of Phosphogylcerate Kinase: Hit Validation Screen; shares compounds with Pol kappa inh-1; TbPGK coupled GAPDH assay, Kinase-Glo luminescence; Potency, µM (highest dose often 57.5 µM), for inactives: at the highest dose activity change, negative = inhibition, most hits filed as inhibitors; 79% of 500 active; AID 686980, 2013; further: potency means the concentration at half of the fitted maximal effect; on the % scale 0 is the no-effect control and ±100 the full control effect; nearly all actives have a fitted effect of over 65% in size
POLI cherry-pick – qHTS for Inhibitors of Polymerase Iota: Confirmatory Assay for Cherry-picked Compounds. shares compounds with Pol kappa inh-1. Pol iota primer extension, TAMRA/BHQ fluorescence. Potency, µM, actives largely listed as inhibitors. 77% of 1,500 active. AID 720496, 2013; further: potency means the concentration at half of the fitted maximal effect
Pol kappa inh-2 – qHTS for Inhibitors of Polymerase Kappa: Confirmatory Assay for Cherry-picked Compounds | shares compounds with Pol eta inh-1 | purified Pol-kappa, fluorescent strand-displacement substrate | Potency, µM, actives largely listed as inhibitors | 76% of 920 active; further: potency means the concentration at half of the fitted maximal effect
Pol eta inh-2 – qHTS for Inhibitors of Polymerase Eta: Confirmatory Assay for Cherry-picked Compounds. shares compounds with Pol eta inh-1. Pol eta primer extension, TAMRA/BHQ fluorescence, 10 min. Potency, µM, usual class: inhibitors. 64% of 2,600 active; further: potency means the concentration at half of the fitted maximal effect
WRN helicase inh-2 – qHTS for Inhibitors of WRN Helicase: Confirmatory Assay for Cherry-picked Compounds | AID 720497, 2013 | WRN helicase DNA unwinding, fluorescence kinetic | shares compounds with WRN helicase inh-1 | Potency, µM (highest dose often 57.1 µM), for the others: top-dose activity, negative = inhibition, hits mostly inhibitors | 63% of 610 active; further: potency means the concentration at half of the fitted maximal effect; nearly all actives have a fitted effect of over 65% in size
TO displacement – qHTS for Inhibitors of WRN Helicase: Thiazole Orange DNA Binding Counterscreen | shares compounds with WRN helicase inh-1 | Potency, µM (titrated, usually from 57.1 µM), without a hit: at the highest dose activity change, negative = inhibition, actives largely listed as inhibitors | 10% of 610 active | thiazole orange DNA binding displacement, fluorescence;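 further: drop in dye fluorescence marks compound binding to DNA; potency means the concentration at half of the fitted maximal effect; on the % scale 0 is the no-effect control and ±100 the full control effect; nearly all actives have a fitted effect of over 60% in size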
BLM counter – qHTS for Inhibitors of WRN Helicase: BLM Helicase Counterscreen for WRN Inhibitors; shares compounds with WRN helicase inh-1; Recombinant BLM helicase DNA unwinding, red fluorescence; Potency, µM (top dose mostly 57.1 µM), for inactives: at the highest dose activity change, negative = inhibition, hits mostly inhibitors; 60% of 610 active; AID 720503, 2013; further: potency means the concentration at half of the fitted maximal effect; nearly all actives have a fitted effect of over 60% in size
* marks the source's active call; other numbers are inactive results; i = inactive; ? = inconclusive; nt = no result given; [ ] = dose if it differs, or a comment. Unless noted, the call rests on the fitted dose curve; in most records, active means well fitted curve in the direction sought with a large enough effect; inconclusive means small, poorly fitted or top-dose-only effect, or another doubt; inactive means no such curve, though single readings can be large; an effect the other way counts as inactive or inconclusive.

SMILES	POLI inh	Pol kappa inh-1	WRN helicase inh-1	Pol eta inh-1	Pol beta inh	PI5P4Ka inh	POLI cherry-pick	Pol eta inh-2	WRN helicase inh-2	TO displacement	BLM counter	others
Cc1ccc(-c2nn3cnnc3s2)cc1NC(=O)c1ccc(-c2cccc(Cl)c2)o1	nt	nt	nt	nt	nt	nt	27*	76*	?	163%	?	Pol kappa inh-2=?
CCOC(=O)C1=C(C)N=c2s/c(=C/c3ccc(OCC(=O)O)c(OC)c3)c(=O)n2C1c1ccc(Cl)cc1 (stereo not given)	10µM*	?	28µM*	20µM*	nt	?	15*	34*	12µM*	465%	7.6µM*	PGK validate=10µM*;Pol kappa inh-2=7.5*
O=C(O)Cc1ccc(N=Nc2c(O)c(C(=O)O)cc3ccccc23)cc1	7.9µM*	?	25µM*	7.1µM*	32µM*	-73*	21*	21*	19µM*	?	17µM*
CC(=O)c1c(C)oc(C)c1CSCc1ccc(C(=O)O)o1	7.9µM*	32µM*	?	6.3µM*	13µM*	nt	47*	?	9.6µM*	-4%	19µM*
O=C1NC2c3c(Cl)sc(Cl)c3C(=O)C2O1 (stereo not given)	25µM*	?	2.4µM*	3.2µM*	nt	?	4.2*	6*	15µM*	-18%	1.4µM*	Pol kappa inh-2=2.7*
Cc1ccc([N+](=O)[O-])cc1N=Nc1c(-c2ccc([N+](=O)[O-])cc2)[nH]n(C(N)=S)c1=O	?	-12%	-2%	?	-19%	?	nt	nt	nt	nt	nt
O=c1c2cc(N3CCOCC3)ccc2[nH]c(=S)n1Cc1cccc(Cl)c1	-6%	6%	-16%	-7%	8%	nt	nt	nt	nt	nt	nt
Cc1cccc(-c2nc3c4ccccc4n(CC(=O)Nc4cccc(F)c4)c(=O)n3n2)c1	6%	-6%[60.1 µM]	nt	-3%	3%	nt	nt	nt	nt	nt	nt
CC(C)(C)c1ccc(/C=N/N2C(=O)CSC2=S)cc1	?	-17%	-1%	-16%	4%	-2	nt	nt	nt	nt	nt
Cc1ccc(C(=O)CSc2n[nH]c(C)n2)cc1	-4%	-1%	4%	-10%	32%	nt	nt	nt	nt	nt	nt
Cc1ccc(S(=O)(=O)c2[nH]c(-c3ccccc3)nc2SCC(=O)O)cc1	21%	-25%	nt	-18%	6%	nt	nt	nt	nt	nt	nt
O=C(Nc1cc2c(oc1=O)CCCC2=O)c1ccc(Cl)cc1	-98%	18µM*	13µM*	11µM*	3.5µM*	nt	15*	8.5*	19µM*	0%	7.6µM*
O=C(Nc1cc(SCC(O)CO)cc([N+](=O)[O-])c1)c1ccc(-n2cnnn2)cc1 (stereo not given)	?	-29%	?	-16%	?	7	nt	nt	?	-27%	?
O=C(NN1C(=O)/C(=C/C=C/c2ccco2)SC1=S)c1ccccc1O	1.3µM*	4µM*	10µM*	1.1µM*	1.1µM*	-78*	2.7*	3.4*	3µM*	?	8.6µM*	PGK validate=9.2µM*
COc1ccccc1C(=O)COC(=O)c1cc([N+](=O)[O-])ccc1N1CCOCC1	4%	-2%	0%	-17%	nt	-1	nt	nt	nt	nt	nt
Oc1ccc(-c2cn3c(n2)SCC3)cc1O	2.5µM*	7.1µM*	4.7µM*	2.8µM*	1.3µM*	-13	9.5*	3.4*	?	30%	17µM*
CN1/C(=C\C=C2/SC(=S)N(CC(=O)O)C2=O)C(C)(C)c2ccccc21	nt	?	50µM*	45µM*	40µM*	-27	38*	34*	22µM*	i	22µM*	Pol kappa inh-2=34*
NC(=O)c1ccc(NC(=O)COC(=O)/C=C/c2ccc(Br)o2)cc1	22µM*	35µM*	32µM*	2.8µM*	nt	-58*	42*	67*	?	-11%	17µM*	PGK validate=8.2µM*;Pol kappa inh-2=?
Cc1ccccc1N1CCN(S(=O)(=O)CC23CCC(CC2NC(=O)C(N)CCS(C)(=O)=O)C3(C)C)CC1 (stereo not given)	nt	6%[60.1 µM]	nt	nt	nt	nt	nt	nt	nt	nt	nt
CN(c1ccccc1)c1ccc(/C=C(\CCC(=O)O)c2nc3ccccc3s2)cc1[N+](=O)[O-]	22µM*	?	27µM*	8.9µM*	8.9µM*	?	27*	67*	22µM*	27µM*	8.6µM*
CCN(CC)C(=O)c1ccc2c(c1)N(Cc1ccc(C(F)(F)F)cc1)C(=O)c1ccccc1S2	4%	1%	nt	-14%	8%	nt	nt	nt	nt	nt	nt
COc1ccc2nc(C)cc(SCC(=O)N/N=C/c3ccc(O)c(O)c3)c2c1	16µM*	28µM*	14µM*	4.5µM*	2.2µM*	-14	?	24*	4.8µM*	?	6.1µM*

Assay outcomes deposited in PubChem by National Center for Advancing Translational Sciences (NCATS).
